Test [1] can be described thus: anti-His antibody binders, primary screen, artefact control for SMM control protein annotation, biochemical, small-molecule microarray, 635 nm fluorescence (AID 1128).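 Note: score merges feature fluorescence with signal-to-noise for each printed compound spot.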 To be noted: anti-His Alexa647 antibody binding, higher = more signal.
The test system of test [2] is Human papillomavirus type 1a E7 protein (residues 1-88). The experiment in a line: HPV1a E7 small-molecule binders, primary screen, biochemical, small-molecule microarray, residues 1-88, 635 nm (AID 1129). To be noted: small-molecule microarray binding, fluorescence 635 nm; higher = more signal.
Test [3] concerns the target Focal adhesion kinase 1 (Homo sapiens) (UniProt Q05397). The experiment in a line: small-molecule microarray binders of FAK, primary screen, biochemical, 635/667 nm fluorescence, BSA, DTT (AID 1130).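 Note: composite of spot emission at 667 nm and signal to noise over triplicate slides.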 To be noted: PTK2 binding, 635 nm fluorescence, higher = more signal.
In test [4] the test system is Fibrinogen (Alexa647-labelled). The experiment in a line: fibrinogen binders on compound microarrays, profiling panel, artefact control for SMM control-protein annotation, biochemical, small-molecule microarray, 635/667 nm fluorescence (AID 1131).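 Note: z-score merges 667 nm fluorescence with per-spot signal-to-noise over triplicate slides.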 To be noted: fibrinogen-A647 binding fluorescence, higher = more signal.
Test [5] deals with Follistatin (Homo sapiens) (UniProt P19883). The experiment in a line: follistatin binders on small-molecule microarrays, primary screen, biochemical, small-molecule microarray, 635/667 nm fluorescence (AID 1132). To be noted: FST binding, 635 nm fluorescence, higher = more signal.
In test [6] the target is Fibroblast growth factor 2 (Homo sapiens) (UniProt P09038). The experiment in a line: FGF2 binders on small-molecule microarrays, primary screen, biochemical, small-molecule microarray, 635/667 nm fluorescence (AID 1133). To be noted: small-molecule microarray binding, FGF2, fluorescence 635/667; higher = more signal.
Test [7] can be described thus: mitochondrial membrane potential change in A549 cells, profiling panel, cell-based, JC-1 fluorescence, basal, 24 h, 100 nL (AID 1138).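 Note: A549 lung adenocarcinoma cells under basal conditions with no added stimulus; test concentration not given here.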 To be noted: higher = more signal.
The test system of the next test is Lefty1. The experiment in a line: Lefty1 binders on small-molecule microarrays, primary screen, biochemical, small-molecule microarray, 635/667 nm fluorescence (AID 1139). To be noted: small-molecule microarray binding, fluorescence 635/667; higher = more signal.
Test [8] has as its system wheat germ agglutinin (Triticum aestivum), Alexa647-labelled. The experiment in a line: wheat germ agglutinin binders on compound microarrays, profiling panel, artefact control for SMM control-protein annotation, biochemical, small-molecule microarray, 635/667 nm fluorescence (AID 1140).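 Note: score merges 667 nm feature emission with signal to noise over triplicate slides.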 To be noted: WGA-A647 binding, 635 nm fluorescence, higher = more signal.
Test [9] has as its target Luciferin 4-monooxygenase (Photinus pyralis) (UniProt P08659). The experiment in a line: firefly luciferase enzyme inhibitors, primary screen, biochemical, luminescence, purified enzyme, 2006 set (AID 1141).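 Note: cell-free assay with purified firefly luciferase at 100 ng per well in PBS; test concentration not given here.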 To be noted: SteadyGlo luminescence, 30 min, higher = more signal, called active from +8 up or from −8 down.
The test system of test [10] is Wnt5a (protein binding on small-molecule microarray). The experiment in a line: Wnt5a binders on small-molecule microarray, primary screen, biophysical, 635/667 nm fluorescence (AID 1142).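 Note: fluorescence read at 667 nm with signal to noise per printed feature.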 To be noted: 635 nm fluorescence, higher = more signal.
Test [11] is described as follows: cell viability in Huh7 cells, primary screen, cytotoxicity control for HCV replication inhibitor project, CellTiter-Glo luminescence, basal, 48 h (AID 1143).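 Note: Huh7 hepatoma cells carrying a hepatitis C replication reporter with no stimulus; test concentration not given here.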 To be noted: Huh7 HCV replicon, higher = more signal, called active from +8 up or from −8 down. For orientation: In ATP-based viability assays light output follows the ATP content of the culture.
Test [12] in a line: P. aeruginosa biofilm formation inhibitors, primary screen, PAO1 strain, BacTiter-Glo luminescence, LB-PBS (AID 1144). To be noted: 12 h, higher = more signal.
A short description of test [13]: CREB reporter modulators without forskolin, primary screen, cell-based, PC12, CRE-LacZ reporter, unstimulated (AID 1145). To be noted: no forskolin, luminescence, 4.5 h, higher = more signal, called active from +8 up or from −8 down.
The nature of test [14]: CREB reporter modulators under forskolin, primary screen, cell-based, PC12, CRE-LacZ reporter, forskolin-stimulated (AID 1146).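 Note: PC12 cells with 6xCRE LacZ reporter stimulated by forskolin 10 µM; beta-galactosidase reporter signal reflecting CREB driven transcription.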 To be noted: luminescence, 4.5 h, higher = more signal, called active from +8 up or from −8 down.
The target of test [15] is Streptavidin (Streptomyces avidinii) (UniProt P22629). The experiment in a line: streptavidin binders on small-molecule microarray, primary screen, artefact control for SMM compound annotation, biophysical, 635/667 nm fluorescence (AID 1147).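 Note: signal reflects streptavidin binding to arrayed compounds as a control protein.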 To be noted: streptavidin binding, higher = more signal.
Test [16] in a line: small-molecule binders of probe aInhba, primary screen, biochemical, small-molecule microarray, 635/667 nm fluorescence (AID 1148).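 Note: score merges 667nm spot fluorescence with signal-to-noise for antibody binding to printed compounds.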 To be noted: higher = more signal.
Test [17] has as its target Torsin-1A (Homo sapiens) (UniProt O14656). The experiment in a line: torsin A binders from cell lysate, primary screen, small-molecule microarray, wild-type, 635/667 nm (AID 1149). To be noted: COS7 hTOR1A-WT lysate, 635 nm fluorescence, higher = more signal.
For test [18] the target is unchanged. The experiment in a line: small-molecule binders of mutant TOR1A in lysate, primary screen, cell lysate, small-molecule microarray, COS7 lysate, 635/667 nm fluorescence (AID 1150).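 Note: score pools 667 nm emission and signal to noise measuring lysate protein binding.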 To be noted: COS7 hTOR1A mutant lysate, 635 nm fluorescence, higher = more signal.
The subject of test [19] is Sonic hedgehog protein (Shh). The experiment in a line: small-molecule binders of Shh protein, primary screen, biochemical, small-molecule microarray, 635/667 nm fluorescence (AID 1151).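 Note: Shh protein binding to compounds spotted on small-molecule microarray slides; score combines spot fluorescence intensity with signal-to-noise across triplicate slides.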 To be noted: small-molecule microarray binding, 635 nm fluorescence; higher = more signal.

Among the data in PubChem BioAssay are composite z-score and z-score values, retold here.

Active and inactive are the calls of the source. Unless noted, the rule behind the calls is not given here.

Follistatin (Homo sapiens), sequence (P19883 whole entry, looked up): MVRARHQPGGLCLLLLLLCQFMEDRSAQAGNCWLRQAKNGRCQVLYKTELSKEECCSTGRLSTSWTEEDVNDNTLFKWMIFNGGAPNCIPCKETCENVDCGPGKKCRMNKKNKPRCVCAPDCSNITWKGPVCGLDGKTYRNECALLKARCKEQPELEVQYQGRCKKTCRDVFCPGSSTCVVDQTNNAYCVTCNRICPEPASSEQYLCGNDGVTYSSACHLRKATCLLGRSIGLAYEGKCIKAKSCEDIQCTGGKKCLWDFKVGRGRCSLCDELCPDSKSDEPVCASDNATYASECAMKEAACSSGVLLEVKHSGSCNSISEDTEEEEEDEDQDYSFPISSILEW
Streptavidin (Streptomyces avidinii), sequence (P22629 whole entry, looked up): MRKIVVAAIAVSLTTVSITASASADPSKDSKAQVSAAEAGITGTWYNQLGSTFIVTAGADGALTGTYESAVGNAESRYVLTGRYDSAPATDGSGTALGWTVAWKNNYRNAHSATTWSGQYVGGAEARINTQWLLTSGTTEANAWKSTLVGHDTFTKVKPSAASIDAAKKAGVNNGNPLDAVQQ
Torsin-1A (Homo sapiens), sequence (O14656 whole entry, looked up): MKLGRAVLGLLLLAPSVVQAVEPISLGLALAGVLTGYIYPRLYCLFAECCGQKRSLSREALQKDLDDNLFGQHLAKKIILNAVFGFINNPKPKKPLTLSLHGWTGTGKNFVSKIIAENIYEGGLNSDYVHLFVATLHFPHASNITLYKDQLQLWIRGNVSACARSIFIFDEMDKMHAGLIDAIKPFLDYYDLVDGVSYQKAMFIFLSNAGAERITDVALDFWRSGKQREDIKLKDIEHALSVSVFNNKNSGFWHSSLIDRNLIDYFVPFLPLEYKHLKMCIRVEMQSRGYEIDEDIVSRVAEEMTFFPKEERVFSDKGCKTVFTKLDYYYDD
Fibroblast growth factor 2 (Homo sapiens), sequence (P09038 whole entry, looked up): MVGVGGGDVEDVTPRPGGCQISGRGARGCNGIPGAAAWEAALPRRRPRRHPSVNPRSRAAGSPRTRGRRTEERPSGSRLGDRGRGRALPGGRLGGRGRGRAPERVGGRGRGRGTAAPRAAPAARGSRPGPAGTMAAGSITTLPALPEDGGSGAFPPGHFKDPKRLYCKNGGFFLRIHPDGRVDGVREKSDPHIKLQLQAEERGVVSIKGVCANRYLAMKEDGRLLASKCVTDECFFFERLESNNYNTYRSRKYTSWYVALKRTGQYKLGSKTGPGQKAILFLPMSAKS
Luciferin 4-monooxygenase (Photinus pyralis), sequence (P08659 whole entry, looked up): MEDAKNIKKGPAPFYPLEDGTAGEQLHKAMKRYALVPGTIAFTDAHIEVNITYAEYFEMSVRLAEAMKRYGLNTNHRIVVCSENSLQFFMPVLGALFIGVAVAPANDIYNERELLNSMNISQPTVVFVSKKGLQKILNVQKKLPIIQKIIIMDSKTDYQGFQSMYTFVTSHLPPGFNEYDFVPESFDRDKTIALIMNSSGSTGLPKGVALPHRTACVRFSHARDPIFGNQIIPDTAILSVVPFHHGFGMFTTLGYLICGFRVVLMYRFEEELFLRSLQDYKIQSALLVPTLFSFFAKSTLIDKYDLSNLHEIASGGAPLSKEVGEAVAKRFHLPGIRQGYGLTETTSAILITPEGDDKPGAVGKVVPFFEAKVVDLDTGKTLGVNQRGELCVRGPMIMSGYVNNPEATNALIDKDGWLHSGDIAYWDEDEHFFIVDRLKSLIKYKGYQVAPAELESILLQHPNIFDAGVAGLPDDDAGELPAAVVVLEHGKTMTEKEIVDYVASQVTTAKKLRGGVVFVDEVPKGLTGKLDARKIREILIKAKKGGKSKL
Focal adhesion kinase 1 (Homo sapiens), sequence (Q05397 whole entry, looked up): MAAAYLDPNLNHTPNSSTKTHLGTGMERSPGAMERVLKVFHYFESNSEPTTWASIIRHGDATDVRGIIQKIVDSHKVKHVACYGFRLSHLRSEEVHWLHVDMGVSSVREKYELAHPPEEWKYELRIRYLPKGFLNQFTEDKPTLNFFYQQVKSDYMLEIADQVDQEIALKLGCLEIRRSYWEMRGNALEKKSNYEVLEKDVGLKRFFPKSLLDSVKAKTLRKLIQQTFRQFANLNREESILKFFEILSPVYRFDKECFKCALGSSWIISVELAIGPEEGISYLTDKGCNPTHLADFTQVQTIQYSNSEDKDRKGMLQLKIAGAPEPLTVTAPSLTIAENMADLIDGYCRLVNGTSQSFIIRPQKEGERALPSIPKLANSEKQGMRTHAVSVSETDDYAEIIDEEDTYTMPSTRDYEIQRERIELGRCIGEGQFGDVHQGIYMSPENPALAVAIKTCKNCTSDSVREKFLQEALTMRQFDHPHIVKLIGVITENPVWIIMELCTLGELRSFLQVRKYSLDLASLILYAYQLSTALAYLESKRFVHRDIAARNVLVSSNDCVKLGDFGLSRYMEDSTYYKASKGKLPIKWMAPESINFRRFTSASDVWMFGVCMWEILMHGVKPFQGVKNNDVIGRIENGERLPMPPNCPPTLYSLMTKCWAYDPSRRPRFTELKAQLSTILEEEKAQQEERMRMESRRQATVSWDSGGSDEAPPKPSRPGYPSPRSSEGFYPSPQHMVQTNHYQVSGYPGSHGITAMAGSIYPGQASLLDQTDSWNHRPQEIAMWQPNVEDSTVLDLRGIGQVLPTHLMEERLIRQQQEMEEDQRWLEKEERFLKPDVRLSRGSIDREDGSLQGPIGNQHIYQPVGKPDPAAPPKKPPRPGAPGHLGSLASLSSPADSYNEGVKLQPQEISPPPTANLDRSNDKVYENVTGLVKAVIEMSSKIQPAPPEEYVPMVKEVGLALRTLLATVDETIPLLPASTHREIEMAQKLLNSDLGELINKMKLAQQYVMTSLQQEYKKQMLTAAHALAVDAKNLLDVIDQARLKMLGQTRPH

For `COc1ccc([Si](C)(C)[C@@H]2[C@@H](CC(=O)N(CCO)Cc3ccccc3)O[C@]3(C(=O)N(Cc4ccc(N5CCOC5=O)cc4)c4ccccc43)[C@H]2C)cc1`, the composite z-score in test [1] worked out at 1.56; in test [2], 0.595; in test [3], 0.294; in [4] it was 0.631; in test [5], 1.17; in test [6], 1.05. The composite z-score in the test on Lefty1 turned out to be 1.48; in [8], 0.415; in test [10], 0.0838; in test [15] it was 0.601; in [16], 0.027; with Torsin-1A (Homo sapiens) [17], 0.436. The composite z-score with Torsin-1A (Homo sapiens) [18] is 0.0783; in test [19], 1.95. The z-score in test [7] is -0.147; in [9], -0.356 (inactive); in test [11], -5.01 (inactive); in [12] it was 0.0675 (inactive); in test [13], 7.59 (inactive); in [14], 0.331 (inactive).

As to `COC(=O)C(CC#Cc1ccc2c(c1)[C@]1(C(=O)N2)[C@H](C(=O)N2CCc3cc(OC)c(OC)cc3C2)[C@H]2C(=O)O[C@H](c3ccccc3)[C@H](c3ccccc3)N2[C@@H]1c1ccc(OCCO)cc1)C(=O)OC`, the composite z-score in test [1] is 1.47; in [2], 1.19; in [3] it was 0.344; in test [4], 0.99; in test [5] it was 1.01; in test [6], 1.71. Further, the composite z-score in the test on Lefty1 was determined as 0.928; in test [8], 1.23; in [10], 0.5; in test [15] it was 1.28; in test [16], 0.246; in the test with Torsin-1A (Homo sapiens) [17], 1.28. For the same compound, the results for the composite z-score (with Torsin-1A (Homo sapiens) [18]; in test [19]) were 0.251 and 1.64, respectively. In addition, the z-score in test [7] is -1.29; in test [9], -1.9 (inactive); in [11], -0.201 (inactive); in [12] it was -0.895 (inactive); in test [13], 0.865 (inactive); in test [14] it was -0.474 (inactive).

Turning to `O=C1NC(=O)C2C1C=CC(C(O)CCc1ccccc1)N2Nc1ccccn1` (stereo not given), the composite z-score in test [1] was -0.0572; in test [2], 0.495; in [3], 0.318; in test [4], 0.415; in test [5], 0.269; in test [6], -0.157. Further, the composite z-score in the test on Lefty1 was -0.139; in [8], 0.589; in [10], 0.149; in test [15] it was 0.179; in test [16], -0.0849; with Torsin-1A (Homo sapiens) [17] it was 0.0825. Further, the values for the composite z-score (with Torsin-1A (Homo sapiens) [18]; in [19]) were 0.486 and 0.0046, respectively. The z-score is 0.681 in test [7]; -1.13 (inactive) in test [9]; -0.466 (inactive) in test [11]; -0.922 (inactive) in [12]; 0.433 (inactive) in [13]; -0.382 (inactive) in test [14].

Consider `C[N+](C)(C)CCCCCCNC(=O)[C@@H]1C[C@@H]2C(=O)NCC(=O)N2[C@@H]1c1ccc(O)cc1`, for which the composite z-score in test [1] was 0.946; in [2] it was 1.05; in [3], -0.0272; in test [4], 0.49; in test [5], 1.41; in test [6] it was 1.31. For the same compound, the composite z-score with Lefty1 is 1.53; in [8], 0.01; in test [10], 0.0508; in test [15], 1.44; in [16] it was -0.0933; in the test with Torsin-1A (Homo sapiens) [17], 0.319. The composite z-score with Torsin-1A (Homo sapiens) [18] is 0.523; in test [19], 2.16. For the same compound, the z-score in [7] is -0.779; in test [9], 0.584 (inactive); in [11], -0.0464 (inactive); in test [12] it was -0.404 (inactive); in [13], -0.532 (inactive); in test [14] it was -0.828 (inactive).
